Screening data from PubChem BioAssay.
Hits are enriched below; roughly 10% of the tested compounds scored in any of these assays.
HCT116 bCat-KO – beta-catenin-lacking colon tumor cell growth suppression; hit rate 1.5% among 140,000; HCT116 beta-catenin knockout viability, CellTiter-Glo, 60 h; active compounds read low; viability, % at 10 µM;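 active means viability at or under a set limit, the compound median less 4 SD, cut at about 6% in these data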;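 further: 0% = Hyamine 1622 control at 20 µM and 100% = untreated cell control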
L major viab – Leishmania major promastigote growth inhibition; Leishmania major promastigotes, resazurin fluorescence viability; inhibition, % at 10 µM; hit rate 9% among 200,000; AID 1063; in the data active means inhibition above about 50%;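 further: promastigotes grown with compound for 44 hours at 28 °C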
ROMK primary – human ROMK K+ channel modulation, primary screen | B-score at 10 µM | hit rate 2% among 130,000 | Tet-inducible ROMK, thallium flux fluorescence; actives lie on both sides;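 active means signal ratio slope over the read window, or its plate-corrected B-score, at least 3 SD from the plate mean, either direction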;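 further: B-score of the F/F0 ratio slope over 7 to 12 s after thallium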
PTEN del growth – PTEN-deleted cell growth suppression | viability, % at 10 µM | hit rate 1.2% among 140,000 | HCT116 PTEN-null viability, CellTiter-Glo, 60 h; active compounds read low;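 active means viability at or below a set limit, 4 SD under the median of all tested compounds, cut at about 3.7% in these data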;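 further: PTEN knockout HCT116 line with beta catenin targeted HCT116 as companion control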
INS promoter inh – TRM-6 insulin promoter activity inhibition; TRM-6 cells (human fetal islet line), insulin promoter-eGFP reporter, imaging; reporter expression induced with tamoxifen; inhibition, % at 2 µM; hit rate 0.9% among 130,000;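 active means inhibition above the mean plus 3 SD, with well images judged a real hit on visual review, cut at about 60% in these data, passing the limit was not always enough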
p97 ATPase inh – inhibitors of human p97 ATPase; P55072; recombinant p97 ATPase, Kinase-Glo ATP luminescence, 3 h; inhibition, % at 8 µM; hit rate 0.42% among 220,000; AID 1481; in the data active means inhibition above about 15%;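 further: 0% = DMSO vehicle and 100% = wells lacking enzyme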
Target sequence (P55072 whole entry, looked up): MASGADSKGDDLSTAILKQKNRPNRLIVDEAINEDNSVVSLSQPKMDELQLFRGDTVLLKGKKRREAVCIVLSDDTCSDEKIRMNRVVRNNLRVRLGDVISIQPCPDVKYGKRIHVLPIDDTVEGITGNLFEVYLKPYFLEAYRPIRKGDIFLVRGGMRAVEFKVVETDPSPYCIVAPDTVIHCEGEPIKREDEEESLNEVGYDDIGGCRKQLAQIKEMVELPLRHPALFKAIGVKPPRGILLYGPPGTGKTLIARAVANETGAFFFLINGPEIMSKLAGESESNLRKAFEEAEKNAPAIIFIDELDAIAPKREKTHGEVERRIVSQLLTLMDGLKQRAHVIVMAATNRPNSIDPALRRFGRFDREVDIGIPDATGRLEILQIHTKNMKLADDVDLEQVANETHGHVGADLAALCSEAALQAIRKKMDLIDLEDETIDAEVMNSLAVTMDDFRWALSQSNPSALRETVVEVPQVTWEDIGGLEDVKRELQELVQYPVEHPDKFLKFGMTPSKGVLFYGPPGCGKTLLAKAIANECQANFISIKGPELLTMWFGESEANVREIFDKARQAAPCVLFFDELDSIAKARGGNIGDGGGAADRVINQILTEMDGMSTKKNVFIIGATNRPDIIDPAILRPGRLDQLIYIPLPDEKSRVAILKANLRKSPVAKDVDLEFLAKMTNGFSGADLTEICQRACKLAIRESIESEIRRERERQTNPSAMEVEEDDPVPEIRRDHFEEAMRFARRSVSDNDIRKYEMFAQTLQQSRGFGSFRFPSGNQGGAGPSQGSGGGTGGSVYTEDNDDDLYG
p97 inh conf – confirmation of human p97 ATPase inhibitors | shares compounds with p97 ATPase inh | recombinant p97 ATPase, Kinase-Glo ATP luminescence | inhibition, % at 8 µM | hit rate 44% among 760 | AID 1517;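 active means percent inhibition of p97 ATPase above a set limit, the primary screen's mean plus 3 SD, cut at about 15% in these data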;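 further: 0% = DMSO wells and 100% = wells lacking p97 protein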
Starred values were filed as active, the others as inactive; i = inactive; nt = no result given.

SMILES | HCT116 bCat-KO | L major viab | ROMK primary | PTEN del growth | INS promoter inh | p97 ATPase inh | p97 inh conf
COc1ccc(Nc2ccc(Nc3ccc(OC)cc3)nn2)cc1 | 87.0 | -3.8 | -0.152 | 87.2 | 41.2 | -1.5 | nt
COC(=O)c1ccc(NC(C)C(=O)OC)c([N+](=O)[O-])c1 (centres undefined) | 100.2 | -5.4 | 0.201 | 97.5 | 22.9 | 6.3 | nt
Fc1ccc(-n2ncc3c(SCc4cccnc4)ncnc32)cc1 | nt | -4.8 | nt | nt | nt | 2.2 | nt
Cn1c(-c2ccccc2)c(C(=O)CCl)c2ccccc21 | nt | 97.9* | -2.02 | nt | nt | 34.4* | 34.4*
Nc1c(C(=O)O)sc2nc(-c3ccccc3)cc(-c3ccccc3)c12 | nt | nt | 0.719 | nt | nt | 22.5* | 7.4
CC(=O)Nc1ccc(NC(=O)CSc2ccc([N+](=O)[O-])cn2)cc1 | nt | nt | nt | nt | nt | 0.1 | nt
O=S(=O)(Nc1c(S(=O)(=O)c2ccccc2)c2nc3ccccc3nc2n1C1CCCCC1)c1ccccc1 | 92.5 | 0.0 | nt | 94.7 | nt | 19.7* | -0.8
Cc1ccc(N=Nc2c(C)[nH]n(C(N)=S)c2=O)cc1 | nt | 29.4 | 0.954 | nt | 55.6 | 7.5 | nt
Cc1ccc2c(CSc3nncn3C)cc(=O)oc2c1C | nt | -1.1 | 0.916 | nt | 33.3 | 3.5 | nt
Cc1ncsc1CCC(=O)N1CCCC(C(=O)c2ccc3c(c2)OCO3)C1 (centres undefined) | nt | -1.2 | 0.444 | nt | nt | -0.6 | nt
CCn1c(-c2ccccc2)c(C(=O)CCl)c2ccccc21 | nt | 98.7* | -0.574 | nt | i | 32.0* | 35.9*
C#CCOCCOCCOCCNc1nc(N2CCN(C(=O)[C@H](Cc3ccc(O)cc3)n3cc([C@@H](N)C(C)CC)nn3)CC2)nc(N2CCN(C(=O)[C@H](Cc3cc4ccccc4[nH]3)n3cc([C@@H](N)C(C)CC)nn3)CC2)n1 (some centres undefined) | nt | -3.0 | nt | nt | nt | 25.4* | 13.2
CN(C)N1C(N)=C(C#N)C(c2ccsc2)C2=C1CCCC2=O (centres undefined) | 96.1 | 34.3 | -0.516 | 94.1 | 29.4 | -2.9 | nt
CN(c1ccccc1)C(c1ccc(F)cc1)c1nnnn1C1CCCC1 (centres undefined) | 67.0 | 7.7 | nt | 61.2 | nt | 1.2 | nt
COc1ccc(/C=N/NC(=O)C2C(=O)NCC2c2ccccc2)c(OC)c1 (centres undefined) | 101.3 | -1.0 | 0.302 | 102.0 | 0.0 | -0.2 | nt
OCC#Cc1ncc(C(F)(F)F)cc1Cl | nt | -8.6 | -1.35 | nt | nt | 28.2* | 33.0*
Cc1c(/C=N/Nc2nc3ccccc3[nH]2)c2ccccc2n1C | nt | nt | -1.7 | nt | nt | 24.4* | 17.2*
CCCN1Cc2cccc(C(=O)NCc3cccs3)c2C1=O | 111.5 | -0.5 | nt | 102.5 | 65.4 | 2.9 | nt
C=CCn1c(NS(=O)(=O)c2ccccc2)c(S(=O)(=O)c2ccc(C)cc2)c2nc3ccccc3nc21 | 90.8 | -1.0 | nt | 99.2 | 22.2 | 31.4* | 29.0*
C#CCOCCOCCOCCNc1nc(N2CCN(C(=O)[C@H](Cc3ccc(O)cc3)n3cc([C@@H](N)C(C)CC)nn3)CC2)nc(N2CCN(C(=O)[C@H](Cc3cc4ccccc4[nH]3)n3cc([C@@H](N)CC(C)C)nn3)CC2)n1 (some centres undefined) | nt | -2.6 | nt | nt | nt | 22.0* | 12.6
COc1ccc(/C=N/NC(=O)c2ccc(N)cc2)cc1Cn1cc([N+](=O)[O-])cn1 | nt | 1.4 | nt | nt | nt | 19.7* | 8.8
Cc1ccc(C(C)C)cc1NC(=O)Nc1ccc([N+](=O)[O-])cc1 | nt | nt | nt | nt | nt | 2.5 | nt
CC(Cc1cccs1)NC(=O)Nc1ccccc1 (centres undefined) | 90.2 | 4.4 | 0.0804 | 82.9 | nt | 4.6 | nt
CCCn1c(SCC(=O)Nc2ccc(S(=O)(=O)N(C)C)cc2)n[nH]c1=O | nt | 0.0 | -0.0135 | nt | 16.7 | 6.1 | nt
CN(C)S(=O)(=O)Oc1ccc(Cl)cc1C(=O)Nc1ccc(F)cc1F | nt | 11.1 | 0.451 | nt | nt | 1.9 | nt
SMILES | HCT116 bCat-KO | L major viab | ROMK primary | PTEN del growth | INS promoter inh | p97 ATPase inh | p97 inh conf
O=C(O)/C=C/c1cnc2ccccc2n1 | nt | -0.1 | 0.0482 | nt | 21.4 | -4.6 | nt
C#CCOCCOCCOCCNc1nc(N2CCN(C(=O)C(Cc3cc4ccccc4[nH]3)n3cc(C(N)Cc4ccc(O)cc4)nn3)CC2)nc(N2CCN(C(=O)C(Cc3cc4ccccc4[nH]3)n3cc(C(N)Cc4ccc(O)cc4)nn3)CC2)n1 (centres undefined) | nt | -3.8 | nt | nt | nt | 21.6* | 26.3*
COc1ccccc1C1C(C(=O)NCc2ccccc2)=C(C)Nc2ncnn21 (centres undefined) | 81.8 | -8.8 | -0.419 | 103.0 | -34.4 | 5.2 | nt
Clc1ccc(CCNc2nc3ccccc3s2)cc1 | 69.6 | 6.4 | nt | 78.1 | -16.2 | 0.2 | nt
COc1ccccc1CNC(=O)C(C)Sc1ccsc1[N+](=O)[O-] (centres undefined) | nt | 0.2 | 1.65 | nt | 0.0 | 19.5* | 8.0
COc1ccc(S(=O)(=O)O/N=C2\CCCc3ccccc32)cc1 | 92.9 | -1.7 | -0.664 | 97.7 | 0.0 | 17.6* | 4.1
O=C(O)COc1ccccc1/C=N/NC(=O)CSc1nc2ccccc2n1Cc1ccc(Cl)cc1 | nt | nt | 0.79 | nt | nt | -0.7 | nt
O=C1c2ccc([N+](=O)[O-])cc2NC(c2ccco2)N1/N=C/c1ccco1 (centres undefined) | nt | nt | nt | nt | nt | 15.9* | 7.8
Cc1ccnc2ccc(-c3nc4ccccc4o3)cc12 | 58.5 | 36.7 | 0.984 | 64.5 | nt | 6.5 | nt
CC(Sc1ccsc1[N+](=O)[O-])C(=O)NCc1ccccc1 (centres undefined) | nt | 3.2 | 0.00339 | nt | 40.0 | 15.9* | 8.0
C#CCOCCOCCOCCNc1nc(N2CCN(C(=O)[C@H](Cc3cc4ccccc4[nH]3)n3cc([C@@H](N)CC(C)C)nn3)CC2)nc(N2CCN(C(=O)[C@H](Cc3cc4ccccc4[nH]3)n3cc([C@@H](N)CC(C)C)nn3)CC2)n1 | nt | 5.3 | nt | nt | nt | 27.5* | 26.7*
COCC(=O)N(CCc1ccc(OC)c(OC)c1)Cc1nc2ccccc2c(=O)[nH]1 | 93.6 | -3.3 | nt | 87.9 | 0.0 | 16.4* | 7.8
C#CCOCCOCCOCCNc1nc(N2CCN(C(=O)[C@H](Cc3cc4ccccc4[nH]3)n3cc([C@@H](N)C(C)CC)nn3)CC2)nc(N2CCN(C(=O)[C@H](Cc3cc4ccccc4[nH]3)n3cc([C@@H](N)Cc4ccc(O)cc4)nn3)CC2)n1 (some centres undefined) | nt | -0.5 | nt | nt | nt | 17.4* | 26.2*
Cc1ccc(C(=O)N/C(=C/c2ccccc2)C(=O)NCC2CCCO2)cc1 (centres undefined) | nt | 0.6 | -0.00733 | nt | nt | -1.6 | nt
COc1ccc(/C=C2/C(=O)N(Cc3ccccc3)N=C2C)cc1 | 93.1 | 0.1 | nt | 87.5 | -9.7 | 32.7* | 5.5
